Data published in PubChem BioAssay AID540276 (National Center for Advancing Translational Sciences (NCATS), 2011).
Values joined by “and” are separate entries in the source; they are usually repeats but may differ in a detail not shown here. Equal entries are not always repeated. In all, about 300,000 compounds went through this assay and about 5,400 (1.8%) were called active. About 28% were inconclusive and are not listed. Calls follow the shape of the full dose curve; tested in HEK293 cells. What follows is part of a selection rich in actives, with near analogues and random picks from the rest. Entries that show only a call come without a potency. Some compounds were tested as several samples or in several runs, with calls that do not always agree.

Test: qHTS for inhibitors of binding or entry into cells for Marburg Virus
Conditions: Marburg virus pseudotyped entry inhibition, cell reporter; series mostly up to 37.8 µM
Potency is read from the fitted curve at half-maximal effect.

Q: For `COc1ccc(COC(=O)c2ccc(Cl)c(S(=O)(=O)N3CCOCC3)c2)cc1F`, which Potency is on record?
A: The Potency was “inactive”.

Q: With `O=C(NNS(=O)(=O)c1ccc(F)cc1)c1ccc([N+](=O)[O-])cc1Cl` as the compound, how does the Potency read?
A: The Potency was “inactive”.

Q: For `Cc1cc(NC(=O)CSc2ncc(C(F)(F)F)cc2Cl)no1`, which Potency is on record?
A: Its Potency is “inactive”.

Q: For `Cc1cccc(-n2c(SCC(N)=O)nc3c(oc4ccccc43)c2=O)c1`, which Potency is on record?
A: The Potency was “inactive”.

Q: Which Potency does the source give for `OC(COc1ccccc1)CN1CCN(c2cccc(Cl)c2)CC1` (stereo not given) here?
A: Its Potency is “inactive”.

Q: For `COc1ccccc1CNC(=O)c1ccc(N(C)S(=O)(=O)c2ccc(C)cc2)cc1`, which Potency is on record?
A: The Potency was “inactive”.

Q: For `CCOC(=O)N1CCN(C(=O)C2CCCN(c3ncnc4c3sc3cccc(F)c34)C2)CC1` (stereo not given), which Potency is on record?
A: The Potency was “inactive”.

Q: With `CC1CN(Cc2ccco2)C(=S)N(c2ccccc2)C1=O` (stereo not given) as the compound, how does the Potency read?
A: The Potency was “inactive”.

Q: For `Cc1nn2c(c1-c1ccccc1)N=C(c1ccco1)CC2c1ccccc1` (stereo not given), which Potency is on record?
A: The Potency was 0.517 µM (active).

Q: With `Cc1cccc(NS(=O)(=O)c2ccc([N+](=O)[O-])cc2)n1` as the compound, how does the Potency read?
A: The Potency was “inactive”.

Q: Which Potency does the source give for `O=C(O)[C@@H]1CCCN1c1ncnc2sc3c(c12)CCC3` here?
A: Its Potency is “inactive”.

Q: Which Potency does the source give for `Cc1nn(-c2ccccc2)c2c1[C@@H](c1ccc(F)cc1F)C(C#N)=C(N)O2` here?
A: The Potency was “inactive”.

Q: Which Potency does the source give for `Cc1ccc(C)c(NC(=O)CN(C)C(=O)COc2ccc3ccccc3c2)c1` here?
A: The Potency was “inactive”.

Q: For `COc1ccc(-n2cc(CN(C)Cc3n[nH]c(=O)[nH]3)c(-c3cccc(F)c3)n2)cc1`, which Potency is on record?
A: Its Potency is “inactive”.

Q: For `CCOC(=O)Cc1[nH]nc2c1[C@H](c1cc(OC)ccc1OC)C(C#N)=C(N)O2`, which Potency is on record?
A: The Potency was “inactive”.

Q: For `O=C(Nc1nnc(-c2ccccc2)o1)c1cccc(S(=O)(=O)N2CCOCC2)c1`, which Potency is on record?
A: The Potency was 12.6 µM (active).

Q: For `O=C(Nc1cccc(NC(=O)c2ccc(Br)cc2)c1)c1ccccc1`, which Potency is on record?
A: The Potency was “inactive”.

Q: With `NC(=O)c1ccc(N2CCCC2)nc1` as the compound, how does the Potency read?
A: Its Potency is “inactive”.

Q: Which Potency does the source give for `COc1cccc([C@@H]2Oc3ccc(OC)cc3C(=O)[C@@H]2OC(=O)Nc2cc(OC)c(OC)c(OC)c2)c1` here?
A: The Potency was “inactive”.

Q: Which Potency does the source give for `NN=C(NN=Cc1ccccc1)c1ccccc1` here?
A: The Potency was “inactive”.

Q: For `Cc1cc(C(=O)Nc2ccccc2N2CCOCC2)c2ccccc2n1`, which Potency is on record?
A: Its Potency is “inactive”.

Q: Which Potency does the source give for `O=C(Nc1ccc(S(=O)(=O)Nc2ccccn2)cc1)c1ccccc1` here?
A: The Potency was “inactive”.

Q: Which Potency does the source give for `Oc1ccc2ccccc2c1C=Nc1ccccc1` here?
A: The Potency was “inactive”.

Q: Which Potency does the source give for `COc1cccc(C(=O)NNC(=O)c2cccc(F)c2)c1` here?
A: Its Potency is “inactive”.

Q: With `O=C(COC(=O)COc1ccccc1F)Nc1cccc(S(=O)(=O)N2CCCCC2)c1` as the compound, how does the Potency read?
A: Its Potency is “inactive”.

Q: For `O=C(c1ccccc1Oc1ccccc1)N1CCN(c2ccc(F)cc2)CC1`, which Potency is on record?
A: The Potency was “inactive”.

Q: Which Potency does the source give for `COc1ccccc1C(=O)c1ccccc1C(=O)c1ccccc1` here?
A: The Potency was “inactive”.

Q: For `CC(=O)c1c(O)c(C)c(O)c(Cc2c(O)c3c(c(C(=O)/C=C/c4ccccc4)c2O)OC(C)(C)C=C3)c1O`, which Potency is on record?
A: The Potency was “inactive and 3.16 µM (active)”.

Q: Which Potency does the source give for `O=C(NC1=CC(=O)c2ccccc2C1=O)c1ccccc1` here?
A: The Potency was 10 µM (active).

Q: With `Cn1c(Cc2cccs2)nnc1SCC(=O)Nc1ccccc1` as the compound, how does the Potency read?
A: The Potency was “inactive”.

Q: For `Cc1ncc(CC(=O)n2cc(C(=O)c3cc(Cl)ccc3O)cn2)s1`, which Potency is on record?
A: Its Potency is “inactive”.

Q: For `Cc1ccc(S(=O)(=O)NC2CCCCCC2)cc1`, which Potency is on record?
A: The Potency was “inactive”.

Q: For `CCOc1ccccc1-c1nc(CN2CCC(C(=O)N3CCOCC3)CC2)c(C)o1`, which Potency is on record?
A: The Potency was “inactive”.

Q: For `CCOc1cccc(-c2nnc(SCC(=O)NC3CC3)n2C)c1`, which Potency is on record?
A: The Potency was “inactive”.

Q: For `Cc1ccc(CCC(=O)Nc2ncc(Cc3cc(Cl)ccc3Cl)s2)o1`, which Potency is on record?
A: The Potency was 0.651 µM (active).

Q: For `O=C(CCn1nnnc1CN1CCOCC1)N1CCC(c2ccccc2Cl)C1` (stereo not given), which Potency is on record?
A: The Potency was “inactive”.

Q: With `O=C1NC(Nc2nc3ccccc3s2)(C(F)(F)F)C(=O)N1C1CCCCC1` (stereo not given) as the compound, how does the Potency read?
A: Its Potency is 6.51 µM (active).

Q: Which Potency does the source give for `COc1ccc(-n2cc(CNC3CCOCC3)c(-c3cccc(F)c3)n2)cc1` here?
A: The Potency was 11.2 µM (active).

Q: Which Potency does the source give for `Cn1c(=O)c2c(nc(NCCc3ccccc3)n2Cc2ccccc2Br)n(C)c1=O` here?
A: Its Potency is “inactive”.

Q: With `CC(NC(=O)Cn1cc(C(F)(F)F)cc(Cl)c1=O)c1ccccc1` (stereo not given) as the compound, how does the Potency read?
A: The Potency was “inactive”.

Q: With `c1ccc(C(CN2CCCCC2)c2ccccc2)cc1` as the compound, how does the Potency read?
A: The Potency was “inactive”.

Q: With `O=C(CCc1nnc2ccc(NCc3ccccc3Cl)nn12)NCC1CCN(C2CCCC2)C1` (stereo not given) as the compound, how does the Potency read?
A: The Potency was “inactive”.

Q: For `Cc1cccnc1CCNC(=O)C1CCC(=O)N(Cc2cccc(F)c2)C1` (stereo not given), which Potency is on record?
A: The Potency was “inactive”.

Q: With `Cc1ccccc1CCNC(=O)C1CCC(=O)N(Cc2ccc(Cl)cc2)C1` (stereo not given) as the compound, how does the Potency read?
A: Its Potency is “inactive”.

Q: With `CC(=O)c1ccc(S(=O)(=O)N(C)CCCC(=O)N(C)Cc2ccccc2F)cc1` as the compound, how does the Potency read?
A: The Potency was “inactive”.

Q: With `CCOc1ccc(C(C)=O)cc1COC(=O)CNC(=O)c1cccs1` as the compound, how does the Potency read?
A: The Potency was “inactive”.

Q: For `Cn1c2ccccc2c2c(C(=O)N3CCN(c4ccc(F)cc4)CC3)cn(C3CCCC3)c(=O)c21`, which Potency is on record?
A: The Potency was “inactive and 17.8 µM (active)”.

Q: For `CC(C)(C)c1ccc(C(=O)N2CCN(CCNC(=O)C(=O)Nc3ccc(F)cc3)CC2)cc1`, which Potency is on record?
A: The Potency was “inactive”.

Q: With `O=c1[nH]c(NCCO)nnc1Cc1ccc(Cl)cc1` as the compound, how does the Potency read?
A: The Potency was “inactive”.

Q: Which Potency does the source give for `CC1CCCCC1NC(=O)/C(C#N)=C/C=C/c1ccccc1[N+](=O)[O-]` (stereo not given) here?
A: The Potency was 2.82 µM (active).

Q: Which Potency does the source give for `COc1ccc(C(=O)Nc2ccccc2C(=O)N/N=C/c2ccccc2OC)cc1` here?
A: Its Potency is “inactive”.

Q: With `CCOC(=O)c1ccc(N2C(=O)c3n[nH]c(-c4ccco4)c3C2c2ccc(O)cc2)cc1` (stereo not given) as the compound, how does the Potency read?
A: The Potency was 11.2 µM (active).

Q: Which Potency does the source give for `Cc1nc2ccc(C(=O)N/N=C/c3ccc(O)cc3)cc2[nH]1` here?
A: Its Potency is “inactive”.

Q: With `O=C(Oc1cccc(C(=S)N2CCOCC2)c1)c1cccc(Cl)c1` as the compound, how does the Potency read?
A: Its Potency is “inactive”.

Q: For `COc1cc(C(=O)Nn2c(CC(C)C)nc3ccccc3c2=O)cc(OC)c1OC`, which Potency is on record?
A: The Potency was “inactive”.

Q: With `Cc1c(C(=O)N2CCOCC2)[nH]c2ccc(OCc3ccccc3)cc12` as the compound, how does the Potency read?
A: Its Potency is “inactive”.

Q: Which Potency does the source give for `CC(C)C1CCCCC1NC(=O)CN1C(=O)C2=C(CCCC2)C1=O` (stereo not given) here?
A: Its Potency is “inactive”.

Q: With `Oc1ccccc1N1CCN(C(=S)NCc2ccccc2)CC1` as the compound, how does the Potency read?
A: The Potency was “inactive”.

Q: Which Potency does the source give for `COc1ccc(/C=C/C(=O)OCC(=O)NC2CCCCCC2)cc1OC` here?
A: Its Potency is “inactive”.

Q: For `COc1cc(/C=N/NC(=O)c2ccc(N3CCCC3=O)cc2)ccc1O`, which Potency is on record?
A: The Potency was “inactive”.

Q: For `COc1ccc(-n2nc(C(=O)NCC(=O)N3CCN(c4ccccc4OC)CC3)c3ccccc3c2=O)c(OC)c1`, which Potency is on record?
A: Its Potency is “inactive”.

Q: Which Potency does the source give for `COc1cccc(C(=O)Nc2c3c(nn2-c2cccc(C)c2C)CS(=O)(=O)C3)c1OC` here?
A: The Potency was 18.3 µM (active).

Q: Which Potency does the source give for `O=C(Nc1cccc2c1CCCC2)c1ccc(F)cc1` here?
A: Its Potency is “inactive”.

Q: Which Potency does the source give for `O=C(O)C1C2C=CC(O2)C1C(=O)Nc1ccccn1` (stereo not given) here?
A: Its Potency is “inactive”.

Q: Which Potency does the source give for `OC(CNC1CCCCC1)c1ccccc1` (stereo not given) here?
A: Its Potency is “inactive”.
